# Data taken from publication PMC7862700, “An all-to-all approach to the identification of sequence-specific readers for epigenetic DNA modifications on cytosine”.
# Key:
# Experiment in all cases: DAPPL (digital affinity profiling via proximity ligation, sequencing); 10 mM Tris-HCl pH 7.5, 50 mM NaCl, 1 mM DTT, 4% glycerol, room temperature, 30 min; GST-TFs on glutathione beads, 16-mer random dsDNA library, 0.1% formaldehyde crosslink after washing; high values mean tight binding
# [1] = molecular target: T1, FEV (Homo sapiens, UniProt Q99581 1-238); settings: protein: recombinant; tags: N-terminal GST; dsDNA, one strand shown
# T1 sequence: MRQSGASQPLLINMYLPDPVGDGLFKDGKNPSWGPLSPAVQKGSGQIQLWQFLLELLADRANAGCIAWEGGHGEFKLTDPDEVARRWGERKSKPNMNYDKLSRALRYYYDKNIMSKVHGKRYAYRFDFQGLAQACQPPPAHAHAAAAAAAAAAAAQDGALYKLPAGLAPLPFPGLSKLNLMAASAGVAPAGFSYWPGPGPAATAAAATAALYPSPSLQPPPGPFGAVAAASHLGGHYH
# Summary of the method: (§1)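 In yeast, human transcription factors were expressed with a GST fusion, then pulled down on glutathione beads and given DNA barcodes. Pooled with a tag-only sample, they were exposed to 200 nmole of a 16-mer random double-stranded DNA library (Tris/NaCl/DTT/glycerol buffer, room temperature, 30 min), washed, crosslinked with 0.1% formaldehyde, proximity-ligated using BsaI/T4 ligase for 1 h at 37 °C, PCR-amplified and read on an Illumina NextSeq500. Each hexamer's frequency of reads for a factor, divided by the matching frequency for the tag-only sample, gives the binding signal.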
# [2] = molecular target: ETV5 (Homo sapiens, UniProt P41161 1-510); settings: protein: recombinant; tags: N-terminal GST; dsDNA, one strand shown
# Summary of the method: as §1
# [3] = molecular target: HSF1 (Homo sapiens, UniProt Q00613 1-529); settings: protein: recombinant; tags: N-terminal GST; chain copies: 3; dsDNA, one strand shown
# Summary of the method: as §1
# [4] = molecular target: T2, SPIC (Homo sapiens, UniProt Q8N5J4 1-248); settings: protein: recombinant; tags: N-terminal GST; dsDNA, one strand shown
# T2 sequence: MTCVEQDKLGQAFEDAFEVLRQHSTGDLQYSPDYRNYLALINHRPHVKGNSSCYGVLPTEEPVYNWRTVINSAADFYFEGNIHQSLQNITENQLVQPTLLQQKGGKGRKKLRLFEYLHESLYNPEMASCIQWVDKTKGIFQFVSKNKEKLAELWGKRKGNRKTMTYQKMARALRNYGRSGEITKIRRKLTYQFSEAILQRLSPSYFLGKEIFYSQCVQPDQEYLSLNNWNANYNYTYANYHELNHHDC
# Summary of the method: as §1
# [5] = molecular target: ELF4 (Homo sapiens, UniProt Q99607 1-663); settings: protein: recombinant; tags: N-terminal GST; dsDNA, one strand shown
# Summary of the method: as §1
# [6] = molecular target: T3, ELK4 (Homo sapiens, UniProt P28324-2 1-405); settings: protein: recombinant; tags: N-terminal GST; dsDNA, one strand shown
# T3 sequence: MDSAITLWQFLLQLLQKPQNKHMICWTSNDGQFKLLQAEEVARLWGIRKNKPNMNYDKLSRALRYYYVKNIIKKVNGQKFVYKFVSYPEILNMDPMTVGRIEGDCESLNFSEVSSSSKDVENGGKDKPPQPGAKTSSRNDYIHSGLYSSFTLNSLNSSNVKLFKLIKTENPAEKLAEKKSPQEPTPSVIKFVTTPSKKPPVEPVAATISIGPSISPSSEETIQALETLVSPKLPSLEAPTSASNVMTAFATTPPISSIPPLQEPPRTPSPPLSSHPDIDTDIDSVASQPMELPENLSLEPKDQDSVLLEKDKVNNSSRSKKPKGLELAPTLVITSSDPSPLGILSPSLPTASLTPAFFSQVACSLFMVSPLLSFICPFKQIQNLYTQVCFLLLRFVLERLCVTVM
# Summary of the method: as §1
# [7] = molecular target: T4, ETV2 (Homo sapiens, UniProt O00321 1-342); settings: protein: recombinant; tags: N-terminal GST; dsDNA, one strand shown
# T4 sequence: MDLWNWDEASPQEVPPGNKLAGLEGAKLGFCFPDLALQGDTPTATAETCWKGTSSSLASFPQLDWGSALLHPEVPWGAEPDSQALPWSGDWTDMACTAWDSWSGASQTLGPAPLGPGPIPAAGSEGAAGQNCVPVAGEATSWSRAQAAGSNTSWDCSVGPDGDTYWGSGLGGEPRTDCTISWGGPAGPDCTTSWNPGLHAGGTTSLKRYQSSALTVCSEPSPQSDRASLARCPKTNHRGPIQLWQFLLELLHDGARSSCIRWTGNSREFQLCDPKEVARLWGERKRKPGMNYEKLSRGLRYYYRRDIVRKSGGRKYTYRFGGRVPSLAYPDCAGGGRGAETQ
# Summary of the method: as §1
# [8] = molecular target: T5, ELF3 (Homo sapiens, UniProt P78545 1-371); settings: protein: recombinant; tags: N-terminal GST; dsDNA, one strand shown
# T5 sequence: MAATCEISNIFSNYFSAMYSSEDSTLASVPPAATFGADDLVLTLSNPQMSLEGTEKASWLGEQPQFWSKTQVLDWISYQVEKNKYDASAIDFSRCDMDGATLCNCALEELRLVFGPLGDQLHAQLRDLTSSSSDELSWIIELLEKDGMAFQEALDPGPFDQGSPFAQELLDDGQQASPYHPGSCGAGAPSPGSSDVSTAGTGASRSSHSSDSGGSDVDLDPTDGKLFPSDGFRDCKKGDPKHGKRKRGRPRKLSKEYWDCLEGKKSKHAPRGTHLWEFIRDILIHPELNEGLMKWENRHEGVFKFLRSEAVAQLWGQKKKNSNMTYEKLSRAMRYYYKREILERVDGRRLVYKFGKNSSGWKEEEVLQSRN
# Summary of the method: as §1
# [9] = molecular target: CRX (Homo sapiens, UniProt O43186 1-299); settings: protein: recombinant; tags: N-terminal GST; dsDNA, one strand shown
# Summary of the method: as §1
# [10] = molecular target: ETV1 (Homo sapiens, UniProt P50549 1-477); settings: protein: recombinant; tags: N-terminal GST; dsDNA, one strand shown
# Summary of the method: as §1
# Chain of CRX (O43186 whole entry): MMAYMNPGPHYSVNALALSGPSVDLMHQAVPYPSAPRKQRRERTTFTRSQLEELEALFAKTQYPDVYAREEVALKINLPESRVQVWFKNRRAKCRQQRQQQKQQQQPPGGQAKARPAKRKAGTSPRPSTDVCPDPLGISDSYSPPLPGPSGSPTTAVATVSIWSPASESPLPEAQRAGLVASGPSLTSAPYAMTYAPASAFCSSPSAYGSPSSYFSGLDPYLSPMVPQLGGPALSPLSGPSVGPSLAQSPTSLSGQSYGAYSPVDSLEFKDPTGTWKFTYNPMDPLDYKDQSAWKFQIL
# Chain of HSF1 (Q00613 whole entry): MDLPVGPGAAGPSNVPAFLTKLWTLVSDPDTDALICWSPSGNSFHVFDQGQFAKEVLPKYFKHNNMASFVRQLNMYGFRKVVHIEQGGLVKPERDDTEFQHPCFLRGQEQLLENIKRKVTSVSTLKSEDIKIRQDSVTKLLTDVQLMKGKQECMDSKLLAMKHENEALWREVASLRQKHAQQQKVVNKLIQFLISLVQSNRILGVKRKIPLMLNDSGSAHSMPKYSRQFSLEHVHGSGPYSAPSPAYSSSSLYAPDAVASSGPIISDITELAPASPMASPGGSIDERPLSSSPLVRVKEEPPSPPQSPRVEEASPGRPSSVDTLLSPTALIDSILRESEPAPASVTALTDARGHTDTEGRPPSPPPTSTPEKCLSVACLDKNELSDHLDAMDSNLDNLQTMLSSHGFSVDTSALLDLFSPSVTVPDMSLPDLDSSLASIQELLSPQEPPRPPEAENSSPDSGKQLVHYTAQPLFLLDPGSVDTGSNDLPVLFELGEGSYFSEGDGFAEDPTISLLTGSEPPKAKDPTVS
# Chain of ETV1 (P50549 whole entry): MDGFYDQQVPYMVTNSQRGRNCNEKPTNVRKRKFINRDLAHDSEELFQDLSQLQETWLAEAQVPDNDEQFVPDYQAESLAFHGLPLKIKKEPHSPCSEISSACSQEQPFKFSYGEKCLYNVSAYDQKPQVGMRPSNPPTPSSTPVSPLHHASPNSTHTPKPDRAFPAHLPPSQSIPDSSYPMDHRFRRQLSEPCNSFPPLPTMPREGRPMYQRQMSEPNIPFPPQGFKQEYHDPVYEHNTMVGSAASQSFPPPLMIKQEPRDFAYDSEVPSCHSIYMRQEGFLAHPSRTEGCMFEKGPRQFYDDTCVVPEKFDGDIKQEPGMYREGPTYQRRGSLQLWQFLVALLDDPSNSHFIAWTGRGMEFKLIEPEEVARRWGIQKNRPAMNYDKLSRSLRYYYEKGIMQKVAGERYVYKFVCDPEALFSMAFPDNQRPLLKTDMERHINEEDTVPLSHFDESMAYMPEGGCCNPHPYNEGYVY
# Chain of ELF4 (Q99607 whole entry): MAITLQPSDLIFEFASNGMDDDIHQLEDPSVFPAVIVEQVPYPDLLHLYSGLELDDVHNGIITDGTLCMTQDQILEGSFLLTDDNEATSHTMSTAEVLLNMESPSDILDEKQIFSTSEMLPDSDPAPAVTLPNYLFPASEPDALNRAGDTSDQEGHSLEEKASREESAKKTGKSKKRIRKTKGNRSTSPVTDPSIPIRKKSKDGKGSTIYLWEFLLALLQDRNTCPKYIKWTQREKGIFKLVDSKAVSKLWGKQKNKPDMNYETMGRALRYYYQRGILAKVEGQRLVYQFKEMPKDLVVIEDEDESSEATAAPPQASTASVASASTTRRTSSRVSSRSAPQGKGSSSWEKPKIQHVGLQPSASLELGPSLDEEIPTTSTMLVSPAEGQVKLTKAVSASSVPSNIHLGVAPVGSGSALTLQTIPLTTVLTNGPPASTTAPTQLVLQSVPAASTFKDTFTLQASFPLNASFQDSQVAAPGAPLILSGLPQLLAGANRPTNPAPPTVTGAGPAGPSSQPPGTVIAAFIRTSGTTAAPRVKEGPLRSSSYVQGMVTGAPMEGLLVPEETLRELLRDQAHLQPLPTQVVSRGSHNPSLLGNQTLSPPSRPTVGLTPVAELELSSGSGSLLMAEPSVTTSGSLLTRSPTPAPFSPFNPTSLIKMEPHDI
# Chain of ETV5 (P41161 whole entry): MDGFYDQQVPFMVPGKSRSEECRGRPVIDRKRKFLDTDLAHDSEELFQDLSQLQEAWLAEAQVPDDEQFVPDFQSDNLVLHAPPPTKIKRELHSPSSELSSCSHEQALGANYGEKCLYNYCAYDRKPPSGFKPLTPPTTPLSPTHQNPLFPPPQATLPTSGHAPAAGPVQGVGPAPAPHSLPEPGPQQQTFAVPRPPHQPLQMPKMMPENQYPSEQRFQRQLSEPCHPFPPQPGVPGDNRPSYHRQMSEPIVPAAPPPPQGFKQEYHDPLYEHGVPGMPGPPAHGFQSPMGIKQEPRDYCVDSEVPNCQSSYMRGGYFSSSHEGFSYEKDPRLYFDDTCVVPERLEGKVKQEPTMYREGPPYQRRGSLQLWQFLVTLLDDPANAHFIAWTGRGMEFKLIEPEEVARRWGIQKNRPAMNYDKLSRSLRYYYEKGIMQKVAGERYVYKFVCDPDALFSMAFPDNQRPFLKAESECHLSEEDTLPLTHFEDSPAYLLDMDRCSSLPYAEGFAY
sequence,measurement,setting,value
AAATAA,binding signal,[1],"1.29 fold enrichment (6-mer frequency, TF over GST control)"
same,binding signal,[2],"1.37 fold enrichment (6-mer frequency, TF over GST control)"
same,binding signal,[3],"1.48 fold enrichment (6-mer frequency, TF over GST control)"
same,binding signal,[4],"1.27 fold enrichment (6-mer frequency, TF over GST control)"
same,binding signal,[5],"1.32 fold enrichment (6-mer frequency, TF over GST control)"
same,binding signal,[6],"1.34 fold enrichment (6-mer frequency, TF over GST control)"
same,binding signal,[7],"1.28 fold enrichment (6-mer frequency, TF over GST control)"
same,binding signal,[8],"1.43 fold enrichment (6-mer frequency, TF over GST control)"
same,binding signal,[9],"1.71 fold enrichment (6-mer frequency, TF over GST control)"
same,binding signal,[10],"1.3 fold enrichment (6-mer frequency, TF over GST control)"
